# NTMT1 inhibitor = Primary qHTS for Inhibitors of N-terminal methyltransferase 1 (NTMT1): MTaseGlo Assay | 59,000 tested, 2.5% active | Potency, µM (titrated, usually from 114 µM), inactives show top-dose activity change, negative = inhibition, usual class: inhibitors | NTMT1 MTase-Glo SAH luminescence, purified enzyme;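 note: potency is the fitted concentration of half-maximal effect; plate controls were DMSO vehicle for no effect and no enzyme for full effect; nearly all actives have a fitted effect of over 65% in size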
# Target sequence (Q9BV86 whole entry, looked up): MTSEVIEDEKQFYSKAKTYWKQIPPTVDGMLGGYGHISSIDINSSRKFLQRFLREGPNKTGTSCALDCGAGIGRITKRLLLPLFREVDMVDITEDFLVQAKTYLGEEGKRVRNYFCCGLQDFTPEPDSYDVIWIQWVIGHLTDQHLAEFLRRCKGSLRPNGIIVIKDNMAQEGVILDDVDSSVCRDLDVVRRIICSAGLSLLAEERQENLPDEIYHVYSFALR
# GALC G270D act = A Novel Cell-Based Assay to Identify Small Molecules for B -Galactocerebrosidase; P54803; AID 1159614, 2016; 45,000 tested, 0.1% active; 145M-Twi-hGALC-G270D cells (Twitcher mouse brain line with human GALC G270D), HMU-beta-Gal fluorescence, 48 h; Potency, µM (series often up to 57.5 µM), most hits filed as activators; note: potency is the fitted concentration of half-maximal effect; 0% is about no effect; nearly all actives have a fitted effect of over 65% in size
#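 Live 145M-Twi cells (Twitcher mouse brain-derived, GALC-null) stably expressing human GALC-G270D, with a wild-type GALC line, were compound-treated. Residual GALC activity was then read as fluorescence from 0.1 mM final HMU-β-gal at pH 5.2; higher signal means activation.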
# GPR32 ag = qHTS for Agonists of Human Resolvin D1 Receptor DRV1 | Probable G-protein coupled receptor 32 (Homo sapiens), O75388 | CHO-K1 GPR32 beta-arrestin PathHunter luminescence, 90 min; zero percent set by DMSO-only wells | activation, % at 76.9 µM | 48,000 tested, 2.5% active | AID 1346428, 2018;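 active = activation of at least 60% and not above a set upper limit, about 1 call in 100 departs from these limits; inconclusive = activation of 40% to 60%, or above that upper limit; inactive = activation under 40%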; note: 0% is about no effect
#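 CHO-K1 cells stably expressing ProLink-tagged GPR32 and Enzyme Activator-tagged beta-arrestin were seeded at 2,500 cells/well overnight, exposed to compounds for 90 min at 37 °C, then read by beta-Gal complementation chemiluminescence after 1 h detection reagent.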
# p53null 32C tox = qHTS Screen for Compounds that Selectively Target Cancer Cells with p53 Mutations: Cytotoxicity of p53 Null Cells at the Permissive Temperature; AID 903, 2007; H1299-neo p53 null cells, ATP luminescence, 24 h, 32C; Potency, µM (series often up to 46.1 µM), without a hit: at the highest dose activity change, negative = cytotoxicity, most hits filed as cytotoxic; 55,000 tested, 0.62% active;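 note: potency is the fitted concentration of half-maximal effect; 0% = DMSO only and -100% = full killing by 100 µM tamoxifen; nearly all actives have a fitted effect of over 55% in size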
#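 Luminescent ATP readout gave cell viability of p53-null H1299-neo cells after a 24 h compound exposure at the permissive 32C. Titrations ran up to 46 uM, and AC50s were fitted with the standard Hill equation.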
# FH mod = Identification of activators of human fumarate hydratase by quantitative high-throughput screening | Fumarate hydratase, mitochondrial (Homo sapiens), P07954 | FH coupled MDH/diaphorase resazurin fluorescence, 15 min | Potency, µM (highest dose often 79.9 µM), without a hit: at the top dose activity change, negative = inhibition, actives largely listed as inhibitors | 54,000 tested, 0.22% active | AID 1347055, 2019; note: potency is the fitted concentration of half-maximal effect; % is set by controls: 0 for no effect and ±100 for the full control effect; the screen sought activators but most active calls are inhibition curves; nearly all actives have a fitted effect of over 45% in size
# Target sequence (P07954 whole entry, looked up): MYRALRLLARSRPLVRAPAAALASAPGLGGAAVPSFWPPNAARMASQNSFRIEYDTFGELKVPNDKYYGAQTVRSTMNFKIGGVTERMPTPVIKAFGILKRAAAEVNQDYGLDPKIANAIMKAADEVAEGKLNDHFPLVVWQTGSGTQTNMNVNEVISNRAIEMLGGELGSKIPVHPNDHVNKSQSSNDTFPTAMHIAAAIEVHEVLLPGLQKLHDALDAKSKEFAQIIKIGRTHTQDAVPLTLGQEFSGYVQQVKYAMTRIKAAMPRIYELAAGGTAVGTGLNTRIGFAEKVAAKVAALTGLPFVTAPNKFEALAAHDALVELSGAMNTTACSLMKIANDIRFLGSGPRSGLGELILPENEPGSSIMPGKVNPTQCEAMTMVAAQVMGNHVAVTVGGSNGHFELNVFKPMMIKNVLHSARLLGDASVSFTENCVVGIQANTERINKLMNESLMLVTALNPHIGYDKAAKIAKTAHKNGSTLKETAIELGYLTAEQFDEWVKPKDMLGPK
# p53null 39C tox = qHTS Screen for Compounds that Selectively Target Cancer Cells with p53 Mutations: Cytotoxicity of p53 Null Cells at the Nonpermissive Temperature; H1299 p53-null (neo) cells, 39C, ATPlite viability, 24 h; Potency, µM (series often up to 46.1 µM), inactives show at the top dose activity, negative = cell killing, actives largely listed as cytotoxic; 55,000 tested, 0.97% active;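 note: potency is the fitted concentration of half-maximal effect; 0% = DMSO only and -100% = full killing by 100 µM tamoxifen; nearly all actives have a fitted effect of over 50% in size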
#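 H1299 lung cancer cells, p53-null (H1299-neo) or expressing p53 A138V (H1299-p53A138V), were plated overnight at 37C, then exposed to compounds at up to 46 uM for 24 hr at 39C. Viability was read by ATP-based luminescence.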
# Sfp qHTS opt = qHTS Assay for Inhibitos of Bacillus subtilis Sfp phosphopantetheinyl transferase (PPTase): Chemistry Optimization Followup. shares compounds with NTMT1 inhibitor. 230 tested, 78% active. purified Sfp PPTase enzyme activity, qHTS. Potency, µM (doses to about 114 µM), without a hit: at the top dose activity change, negative = inhibition, actives largely listed as inhibitors
# Bsub HM489 growth = qHTS for Inhibitos of Bacillus subtilis Sfp phosphopantetheinyl transferase (PPTase): Chemistry Optimization Followup in B. Subtilis HM489; Potency, µM (top dose mostly 114 µM), for inactives: at the top dose activity change, negative = inhibition, most hits filed as inhibitors; B. subtilis HM489 (acpS-) growth, BacTiter-Glo, 5 h; AID 540353, 2011; 220 tested, 50% active; shares compounds with NTMT1 inhibitor
# Sfp gel opt = Gel-Based Assay for Inhibitos of Bacillus subtilis Sfp phosphopantetheinyl transferase (PPTase): Chemistry Optimization Followup; shares compounds with NTMT1 inhibitor; AID 540355, 2011; purified Sfp PPTase, gel-based product detection; 220 tested, 54% active; Potency, µM (doses to about 250 µM), without a hit: at the highest dose activity change, negative = inhibition, actives largely listed as inhibitors
# Sfp inh gel = qHTS Assay for Inhibitors of Bacillus subtilis Sfp phosphopantetheinyl transferase (PPTase): Gel Based Assay | 45 tested, 90% active | shares compounds with NTMT1 inhibitor | Potency, µM (doses to about 250 µM), without a hit: top-dose activity change, negative = inhibition, actives largely listed as inhibitors | purified Sfp PPTase, gel-based product detection
# Sfp SAR2 = qHTS Assay for Inhibitors of Bacillus subtilis Sfp phosphopantetheinyl transferase (PPTase): SAR Round 2 | shares compounds with NTMT1 inhibitor | AID 602370, 2012 | Potency, µM (doses to about 57.1 µM), inactives show at the highest dose activity change, negative = inhibition, hits mostly inhibitors | 230 tested, 87% active | purified Sfp enzyme, PPTase activity, qHTS
# hGST A1-1 inh = qHTS Assay for Inhibitors of Bacillus subtilis Sfp phosphopantetheinyl transferase (PPTase): SAR in hGST A1-1 | shares compounds with NTMT1 inhibitor | hGST A1-1 enzyme activity counter-screen, qHTS | Potency, µM (doses to about 114 µM), without a hit: at the top dose activity change, negative = inhibition, actives largely listed as inhibitors | 55 tested, under 10 active | AID 602391, 2012
# HSD17B4 counter = Extended Characterization of HPGD Inhibitors: Counterscreen Against HSD17b4. shares compounds with NTMT1 inhibitor. purified HSD17B4, estradiol/NAD+, NADH fluorescence. Potency, µM (top dose mostly 57.1 µM), without a hit: top-dose activity change, negative = inhibition, hits mostly inhibitors. 230 tested, 10% active
# ALDH1A1 counter = Extended Characterization of HPGD Inhibitors: Counterscreen Against ALDH1A1 | shares compounds with NTMT1 inhibitor | Potency, µM (top dose mostly 57.1 µM), for inactives: top-dose activity change, negative = inhibition, most hits filed as inhibitors | AID 743195, 2013 | recombinant ALDH1A1, NADH fluorescence, propionaldehyde/NAD+ | 230 tested, 93% active
# NNMT inh = Counterscreen qHTS for Inhibitors of N-terminal methyltransferase 1 (NTMT1): NNMT MTaseGlo assay; shares compounds with NTMT1 inhibitor; NNMT MTase-Glo luminescence, SAH detection; Potency, µM (highest dose often 57.1 µM), inactives show top-dose activity, negative = inhibition, actives largely listed as inhibitors; 120 tested, 10% active; AID 1645878, 2021
# Starred values were filed as active, the others as inactive; i = inactive; u = inconclusive; x = no result given; [ ] = another dose, or the depositor's remark. Most compounds without a hit are left out; they make up all but 3.9% or so of the library. Unless noted, calls come from the whole dose curve; as a rule, active = well fitted curve in the direction sought with a large enough effect; inconclusive = small, poorly fitted or top-dose-only effect, or another doubt; inactive = no such curve, though single readings can be large; an effect the other way counts as inactive or inconclusive.
SMILES,NTMT1 inhibitor,GALC G270D act,GPR32 ag,p53null 32C tox,FH mod,p53null 39C tox,Sfp qHTS opt,Bsub HM489 growth,Sfp gel opt,Sfp SAR2,HSD17B4 counter,ALDH1A1 counter,NNMT inh,others
CNC(=O)c1ccccc1Nc1cc(Nc2ccc(N3CCOCC3)cc2OC)ncc1C(F)(F)F,-1%[57.5 µM],x,x,x,-10%,x,x,x,x,x,x,x,u,
COc1cc2nc(N3CCN(C(=O)c4ccco4)C4CCCCC43)nc(N)c2cc1OC (stereo not drawn),u,x,x,x,-7%,x,x,x,x,x,x,x,24%,
Cc1cc(C)nc(NC(=S)N2CCN(c3ccc4cn(C)nc4c3)CC2)c1,u,x,x,x,x,x,13µM*,12%,-68%,11µM*,u,22µM*,x,
CCOC(=O)c1ccccc1N/C=C/C(=O)c1cccs1,x,x,x,x,x,16%[1.84 µM],x,x,x,x,x,x,x,
COc1cccc(NC(=S)N2CCN(c3ccc(Cl)c(Cl)c3)CC2)n1,x,x,x,x,x,x,u,30%,95µM*,8.1µM*,u,6.1µM*,x,Sfp inh gel=107µM*;hGST A1-1 inh=u
Cc1cccc(NC(=O)c2c(Br)sc3c2CCCC3)c1,7%,i,-9,21%,-15%,6%,x,x,x,x,x,x,x,
FC(F)(F)c1cccc(N2CCN(C(=S)Nc3cnccn3)CC2)c1,x,x,x,x,x,x,u,-53%,158µM*,u,30µM*,24µM*,x,
C=CC(=O)N1CCC(CNc2ncnc(N)c2-c2ccc(Oc3ccccc3)cc2)CC1,3%,x,x,x,x,x,x,x,x,x,x,x,x,
C[N+]1(CC2COC(c3ccccc3)(c3ccccc3)O2)CCCCC1 (stereo not drawn),u,i,-16,x,0%[20.6 µM],x,x,x,x,x,x,x,-18%[28.6 µM],
Cc1cc(C)nc(NC(=S)N2CCN(c3cc(C(F)(F)F)cc(C(F)(F)F)c3)CC2)c1,x,x,x,x,x,x,3.3µM*,17%,u,0.51µM*,-2%,22µM*,x,
NC(=S)c1ccc[n+]([C@@H]2O[C@@H](COP(=O)([O-])OP(=O)(O)OC[C@H]3O[C@@H](n4cnc5c(N)ncnc54)[C@H](OP(=O)(O)O)C3O)C(O)C2O)c1 (stereo partly drawn),x,x,x,x,-8%[53.3 µM],x,x,x,x,x,x,x,x,
CC[N+]1(C/C2=C/CCCCCC2)CCC(NC(=O)C2c3cc(Cl)ccc3Oc3ccc(Cl)cc32)CC1 (stereo not drawn),u,x,x,x,2%,x,x,x,x,x,x,x,u,
CCOc1cc2ncc(C#N)c(Nc3ccc(F)c(Cl)c3)c2cc1NC(=O)/C=C/CN(C)C,1.1µM*,x,x,x,-29%,x,x,x,x,x,x,x,16µM*,
Cc1cc(C)nc(NC(=S)N2CCN(S(=O)(=O)c3cccc(C(F)(F)F)c3)CC2)c1,u,x,x,x,x,x,2.4µM*,u,-29%,0.81µM*,-18%,22µM*,x,
CC(=O)c1ccc(N2CCN(S(=O)(=O)c3ccc(N4CCCC4=O)cc3)CC2)cc1,7%,x,x,x,x,x,x,x,x,x,x,x,x,
O=C1CCCC2=C1C(c1[nH]ncc1Cl)NC(=NCc1ccccn1)N2 (stereo not drawn),11%,x,x,x,x,x,x,x,x,x,x,x,x,

# Screening results: PubChem BioAssay, National Center for Advancing Translational Sciences (NCATS)
